HPGD block – HPGD (human) dehydrogenase inhibition; P15428; purified HPGD, NADH fluorescence kinetic, PGE2 substrate; Potency, µM, hits mostly inhibitors; 150,000 compounds, 4.3% hits; AID 894
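20 nM HPGD preincubated 15 min at room temperature with compound in 50 mM Tris-HCl pH 8, 0.01% Tween 20. Started with 1 mM NAD+ and 30 uM prostaglandin E2; NADH fluorescence (360/450 nm) read 5 times over 30-s intervals, last minus first.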
ALDH1A1 block – blocks purified human ALDH1A1 activity; Purified ALDH1A1, NADH fluorescence, propionaldehyde substrate; Potency, µM (top dose mostly 75.3 µM), most hits filed as inhibitors; 220,000 compounds, 7.3% hits; AID 1030
Target sequence (P00352 whole entry, looked up): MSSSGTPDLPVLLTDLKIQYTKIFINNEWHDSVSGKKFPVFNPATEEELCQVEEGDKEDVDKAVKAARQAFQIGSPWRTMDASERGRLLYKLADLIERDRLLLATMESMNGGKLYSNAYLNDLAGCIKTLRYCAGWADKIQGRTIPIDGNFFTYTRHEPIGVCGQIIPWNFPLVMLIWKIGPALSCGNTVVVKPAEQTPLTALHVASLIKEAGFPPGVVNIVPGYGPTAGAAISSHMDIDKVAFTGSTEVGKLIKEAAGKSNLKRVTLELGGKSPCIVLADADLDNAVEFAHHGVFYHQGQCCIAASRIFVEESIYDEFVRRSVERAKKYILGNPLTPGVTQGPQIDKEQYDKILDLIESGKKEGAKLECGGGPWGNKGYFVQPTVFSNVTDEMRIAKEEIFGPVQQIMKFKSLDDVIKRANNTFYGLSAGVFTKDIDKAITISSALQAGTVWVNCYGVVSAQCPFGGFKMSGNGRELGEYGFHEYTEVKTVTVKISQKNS
PNC inhibitor – blocks assembly of the perinucleolar compartment; PC3M PTB-GFP, PNC prevalence imaging, 16 h; active compounds read low; AID 2417; 140,000 compounds, 3.1% hits; activity change (PNC), negative = inhibition, % at 10 µM;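 active means readout at or below -70, meaning at least 70% loss of cells showing the perinucleolar compartment, a nuclear body marking cancer cells; inconclusive means readout between -30 and a set limit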
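Read-out is percentage of cells bearing a perinucleolar compartment, from automated 20x imaging of fixed, Hoechst-stained PC3M PTB-GFP cells. Cells were seeded 4 h, then exposed 16 h to compound (23 nl of library stock) in duplicate plates.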
KDM4E inh – JMJD2E (human) inhibition. B2RXH2. JMJD2E catalytic domain, FDH-coupled NADH fluorescence (FDH is formaldehyde dehydrogenase). Potency, µM (titrated, usually from 57.1 µM), usual class: inhibitors. 230,000 compounds, 1.6% hits; further: nearly all actives have a fitted effect of over 50% in size
Hits are given with their value; n = inactive; u = inconclusive; x = no result shown; [ ] = another dose, or the depositor's remark. An excerpt weighted towards active compounds, which were near 11% of everything screened. Unless noted, the call rests on the fitted dose curve; in most records, active means well fitted inhibition curve with a large enough effect (not every such curve was filed as active); inconclusive means small, poorly fitted or top-dose-only effect, or another doubt; inactive means no such curve, though single readings can be large or run the other way.

SMILES	HPGD block	ALDH1A1 block	PNC inhibitor	KDM4E inh
CN(C)c1ccc(NC(=O)CSCc2nc3c(nnn3Cc3ccc(F)cc3)c(=O)[nH]2)cc1	22.4µM	10µM	n	n
O=C(O)CN1CCN(Cc2ccc(Cl)cc2)C1=O	n	n	u	n
O=C1c2ccccc2C(=O)N1CCC(c1ccc(F)cc1)c1ccco1 (centres undefined)	n	10µM	n	n
CCOC(=O)c1ccc(NC(=S)NC(=O)COc2ccccc2)cc1	u	22µM	n	n
O=C(Cn1c(C(F)(F)F)nc2ccccc21)N=Nc1c(O)[nH]c2ccc(Br)cc12	x	n	x	n
CCOC(=S)SCC(=O)N1CCc2cc(OC)c(OC)cc2C1C1C(=O)CC(C)(C)CC1=O (centres undefined)	n	n	u	u
COc1cccc(C2CC(c3ccccc3OC)n3ncnc3N2)c1 (centres undefined)	n	n	n	n
CC1(C)CC(CCC(=O)NC(=S)Nc2ccccc2Cl)C(=O)O1 (centres undefined)	x	12.6µM	x	n
CCc1ccc2c(c1)c1nc(C)sc1n2CC	28µM	32µM	n	n
CCn1c(=O)n(CCOC)c(=O)c2c3c(sc21)CCCC3	n	n	n	n
CN1CCN(C(=O)NC2CCCCC2)CC1	n	u	u	u
CC(=O)O[C@@H]1C(=O)[C@@]2(C)[C@H](O)C[C@H]3OC[C@]3(OC(C)=O)[C@@H]2[C@H](OC(=O)c2ccccc2)[C@@]2(O)C[C@H](OC(=O)[C@@H](O)[C@@H](NC(=O)c3ccccc3)c3ccccc3)C(C)=C1C2(C)C (stereo in doubt)	n	n	x	n
CC1CC1C(=O)Nc1nc(-c2ccccc2)cs1 (centres undefined)	n	10µM	n	n
CCc1nnc(NC(=O)Nc2ccccc2OC)s1	n	n	n	n
COC(=O)[C@@H]1CC[C@H](C)[C@@H](c2ccc(C)cc2)N1C(=O)c1ccc(/C=N\OCC[C@@H]2C=C[C@H](OC(C)=O)[C@H](COC(C)=O)O2)cc1	x	n[13.5 µM]	x	x
Cc1ccc(NC(=S)N/N=C/c2ccc(Cl)c([N+](=O)[O-])c2)cc1	n	n	n	n
NNC(=O)c1cnn(Cc2ccccc2)c1N	n	13µM	n	n
CNc1nc(-c2ccccc2C(F)(F)F)nc2ccccc12	n	n	x	n
O=C(Nc1ccc(Cl)cc1)N1N=CCC1c1ccccc1 (centres undefined)	x	x	x	n
O=C(C1=C(O)C(=O)N(CC2CCCO2)C1c1cccnc1)c1ccco1 (centres undefined)	n	n	n	n
COc1ccccc1CCc1nnc(CCC(=O)NC(C)Cn2nc(C)cc2C)o1 (centres undefined)	x	n	x	n
CCN(CC)C1=C(Cl)C(=O)C(Cl)C12OCCO2 (centres undefined)	x	x	x	n
CCNC(=O)CC1C(=O)N(c2ccc(C)cc2)C(=O)N1CCc1sccc1C (centres undefined)	x	n	x	n
Clc1ccc2c(NCc3ccccn3)ncnc2c1	u	3.5µM	n	u
c1cncc(-c2ccc3ncnc(NC4CCNCC4)c3c2)c1	x	n	x	x
SMILES	HPGD block	ALDH1A1 block	PNC inhibitor	KDM4E inh
COc1ccc(-n2c(SCC(=O)NCC3CCCO3)nc3ccccc32)cc1 (centres undefined)	10µM	u	n	n
Cc1[nH]n(-c2ccccc2)c(=O)c1C=Nc1ccc(S(=O)(=O)Nc2nccs2)cc1	x	13µM	x	n
CCCCn1cnc2cc(C)c(C)cc21	x	n	x	n
CCOC(=O)c1c(C)oc2c1c(C(c1cccnc1)N1CCOCC1)c(O)c1ccccc12 (centres undefined)	22µM	7.1µM	n	u
O=C(O)/C=C/C(=O)NNC(=O)c1ccccc1Br	u	11µM	n	n
CCCCNC(=O)c1cc2ccccc2s1	x	n	x	n
O=C(Nc1cc2nn(-c3ccccc3)nc2cc1Cl)c1ccco1	n	n	n	u
COc1ccc(N2C(=O)CC(NC3CCCCNC3=O)C2=O)cc1 (centres undefined)	n	20µM	u	n
COc1cc(NC(=O)COC(=O)CNS(=O)(=O)c2ccc(F)c(F)c2F)cc(OC)c1	n	n	n	n
CCOc1ccc2nc(C)cc(Nc3cccc([N+](=O)[O-])c3)c2c1	n	n	-102	n
CC(C)(C)c1ccc(S(=O)(=O)NCC(=O)N2CCN(C(=O)c3ccco3)CC2)cc1	n	1.6µM	n	n
CC(C)(CO[C@H]1C[C@H]2CC[C@@]1(C)C2(C)C)[N+](=O)[O-]	n	n[13.5 µM]	x	x
CN1c2ccccc2C(C)(C)C12CC(c1cccc(S(=O)(=O)N3CCCC3)c1)=NO2 (centres undefined)	n	n	-117	n
Cc1noc(C)c1-c1cncnc1-n1ccnc1	x	n	x	x
CC1C/C(=N/NC(=O)c2ccc(CSc3nc4ccccc4[nH]3)cc2)CC(C)(C)C1 (centres undefined)	n	25µM	n	n
Cc1noc(C)c1-c1ccc2ncnc(N(C)Cc3ccco3)c2c1	13µM	n	x	n
O=C(CSC1=NC2(CCCCCC2)N=C1c1ccccc1)Nc1ccc2c(c1)OCCO2	n	22µM	-119	n
Cc1cc(NC(=O)c2c(-c3c(Cl)cccc3Cl)noc2C)n(C)n1	x	n	x	n
O=C(O)C[C@H](Cc1ccccc1Cl)C(=O)O	n	n[13.5 µM]	x	x
N=c1oc2ccc3ccccc3c2cc1-c1nnc2n1CCCCC2	u	u	-114	u
C/C(=N\Nc1ccccn1)c1ccc(S(=O)(=O)NCc2ccco2)cc1	n	n	-83	n
CCCCCCCCCCCCCCCC(=O)O[C@H](CC(=O)O)C[N+](C)(C)C	n	n	x	u
O=S1(=O)N=C(Nc2nncs2)c2ccccc21	28µM	u	n	u
COc1ccc(N2CCN(C(=O)c3ccc(NS(=O)(=O)c4ccccc4)cc3)CC2)cc1	n	n	n	n
COC(=O)c1cc(=O)n(Cc2cccs2)c(=NCc2cccs2)s1	n	0.32µM	n	n
SMILES	HPGD block	ALDH1A1 block	PNC inhibitor	KDM4E inh
CCC(C)NC(=O)CC(NS(=O)(=O)c1ccc(NC(C)=O)cc1)C(C)C (centres undefined)	x	n	x	n
CN(C)c1nc2c(Br)c(Br)c(Br)c(Br)c2[nH]1	n	n	x	n
CN(C)S(=O)(=O)Nc1ccc(Oc2ccccc2)cc1	13µM	n	n	n
Cc1ccc2cc(C=C(C#N)C#N)c(N3CCCCC3)nc2c1	n	7.9µM	n	n
O=C(NCC(=O)N(c1cccnc1)C(C(=O)NC1CCCC1)c1cccs1)c1ccco1 (centres undefined)	x	n	x	n
COc1cc2ncc(S(=O)(=O)c3ccccc3)c(N3CCC4(CC3)OCCO4)c2cc1OC	x	u	x	n
Cc1cc(C)n(-c2ccc(Cl)c(C(=O)Nc3ccc(-c4nnc5n4CCCCC5)cc3)n2)n1	1.8µM	n	n	u
COc1ccc(-c2csc3nc(C)nc(N4CCN(c5ccc(C(C)=O)cc5)CC4)c23)cc1OC	x	n	x	u
BrC(Br)C(Br)Br	n	n	x	x
Cc1occc1C(=O)NN=C1C2CC3CC(C2)CC1C3	n	u	-100	n
COc1ccc2c(Cl)c(C(=O)NCC3CCCO3)sc2c1Cl (centres undefined)	n	n	n	n
CN(C)CCN1C(=O)C(=O)/C(=C(/O)c2ccccc2)C1c1ccccc1F (centres undefined)	n	18µM	u	u
N#CC1=C(N)NC(SCc2ccc(Cl)cc2)=C(C#N)C12CCCCC2	n	12.6µM	n	n
CN(C)C(CNC(=O)c1ccc2c(=O)n(-c3ccccc3F)c(=S)[nH]c2c1)Cc1ccccc1 (centres undefined)	x	12.6µM	x	n
COc1ccc2nc(NCN3C(=O)c4ccccc4C3=O)sc2c1	n	n[13.5 µM]	x	x
COc1cccc(NC(=O)CSc2nnc(Cc3cccs3)n2-c2ccc(C)cc2)c1	n	3µM	n	n
COc1cc2c(cc1OC)C1(O)C(=O)c3ccc(O)c(C(=O)O)c3OC1CO2 (centres undefined)	n	n	x	u
OCCCN=C1CCCCC1	n	n[13.5 µM]	x	x
CC(C)[C@H](NC(=O)Nc1cccc(Br)c1)C(=O)O	n	n	-91	n

Screens as filed in PubChem.
